Source: PubChem (National Center for Advancing Translational Sciences (NCATS))
Most compounds without a hit are left out; they make up all but 3.2% or so of the library.
CRE-bla Fsk – alters forskolin-stimulated CRE reporter signaling in CHO cells | CHO CRE-bla reporter (cAMP response element driving beta-lactamase), forskolin EC10, beta-lactamase ratio | Potency, µM (top dose mostly 38.2 µM), actives largely listed as activators | hit rate 2.5% among 71,000 | AID 662; active = well fitted activation curve with a large enough effect in the signal ratio, with a control signal flat, not every such curve was filed as active; inconclusive = small, poorly fitted or top-dose-only effect, or effect the other way, or a change in a side signal; the % refers to the signal ratio
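AC50 values, positive or negative, reflect shifts in EC10 NKH 477-induced CRE-bla reporter activity in CHO cells. Incubation lasted 3 h at 37 °C before CCF4 substrate (2 h, room temperature) and ratiometric 460/530 nm reading.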
15-hLO-2 inh – blocks human 15-lipoxygenase 2 activity | O15296 | purified 15hLO-2, xylenol orange hydroperoxide absorbance | Potency, µM (top dose mostly 57.1 µM), most hits filed as inhibitors | hit rate 0.56% among 110,000 | AID 881; also: nearly all actives have a fitted effect of over 60% in size
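Enzyme 50 nM, AA 45 uM, 25 mM Hepes pH 7.5 + 0.01% Triton X-100; cpd preinc 15 min RT, rxn 90 min RT; stop/detect with 200 uM XO + 300 uM Fe(II) in 50 mM H2SO4, 30 min; A573/A405.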
ERK AVP block – inhibitors of vasopressin-stimulated ERK signaling pathway; HEK293-V1b, vasopressin-stimulated pERK AlphaScreen; Potency, µM (highest dose often 57.5 µM), most hits filed as inhibitors; hit rate 0.99% among 72,000; AID 995; also: nearly all actives have a fitted effect of over 55% in size
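HEK293 cells stably expressing V1b receptor, preincubated 30 min at 37 °C with compound, then stimulated 5 min with 25 nM vasopressin. Phospho-ERK by AlphaScreen SureFire after 5 h RT; normalized to DMSO and vasopressin; AC50 by Hill fit.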
ALOX15 inhib – 15-hLO (ALOX15) enzyme inhibition | P16050 | purified 15hLO-1, xylenol orange hydroperoxide absorbance | Potency, µM (top dose mostly 57.1 µM), actives largely listed as inhibitors | hit rate 1.4% among 74,000; also: nearly all actives have a fitted effect of over 55% in size
Target sequence (P16050 whole entry, looked up): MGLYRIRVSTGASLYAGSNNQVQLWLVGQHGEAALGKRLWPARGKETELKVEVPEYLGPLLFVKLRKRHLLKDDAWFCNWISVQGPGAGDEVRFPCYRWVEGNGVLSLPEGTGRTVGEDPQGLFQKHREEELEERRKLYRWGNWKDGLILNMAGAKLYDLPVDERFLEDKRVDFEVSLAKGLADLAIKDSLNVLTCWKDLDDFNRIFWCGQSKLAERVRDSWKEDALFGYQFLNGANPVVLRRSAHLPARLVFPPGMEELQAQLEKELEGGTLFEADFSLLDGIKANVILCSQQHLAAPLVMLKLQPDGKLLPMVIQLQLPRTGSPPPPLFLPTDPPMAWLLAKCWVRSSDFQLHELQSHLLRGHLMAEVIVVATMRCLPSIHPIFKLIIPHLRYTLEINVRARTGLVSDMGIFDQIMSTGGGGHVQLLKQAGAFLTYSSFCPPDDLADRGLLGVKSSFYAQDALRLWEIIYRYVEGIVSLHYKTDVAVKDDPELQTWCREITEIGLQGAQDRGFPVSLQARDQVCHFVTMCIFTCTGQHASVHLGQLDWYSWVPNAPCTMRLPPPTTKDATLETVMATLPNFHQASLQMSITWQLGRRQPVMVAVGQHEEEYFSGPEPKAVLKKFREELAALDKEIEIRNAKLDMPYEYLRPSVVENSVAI
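Purified human 15hLO-1 (40 nM) in 25 mM Hepes pH 7.5, 0.01% Triton X-100, preincubated 15 min RT with compound, then 50 uM arachidonic acid for 6 min. Hydroperoxide read by ferrous/xylenol orange, 30 min; 573/405 nm absorbance ratio gave progress.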
Each line names hits and unclear results; the compound was inactive in the other large screens. Unless noted, calls follow the shape of the dose curve; as a rule, active = well fitted inhibition curve with a large enough effect; inconclusive = small, poorly fitted or top-dose-only effect; inactive = no such curve, though single readings can be large or run the other way.

Cn1c(=O)c(-c2ccc(Cl)cc2)nc2cnc(Oc3cccc(Cl)c3)nc21	none
N#CC1=C(N)C(C#N)(C#N)C(c2cccnc2)C2CC(c3ccccc3)CC=C12 (configuration not stated)	none (no result: CRE-bla Fsk, ERK AVP block, ALOX15 inhib)
Cn1c2ccc(F)cc2c2ncn(Cc3ccco3)c(=O)c21	none (no result: CRE-bla Fsk, ERK AVP block, ALOX15 inhib)
COc1ncc2ncc(=O)n(C)c2n1	none
CN1CCC(CNC(=O)c2ccc(Cc3nc4ccccc4[nH]3)cc2)CC1	none (no result: CRE-bla Fsk, 15-hLO-2 inh, ERK AVP block)
Cc1cccc(CNc2ccnc(-c3ccccc3C(F)(F)F)n2)c1	none
Cc1cccc(OCc2nnc(SCC(=O)N(C(C)C)C(C)C)n2Cc2ccco2)c1C	CRE-bla Fsk 13µM
Cc1cc(C)n2c(=S)[nH]nc2n1	CRE-bla Fsk inconclusive, 15-hLO-2 inh 6.3µM, ALOX15 inhib inconclusive
Brc1ccc2[nH]c3nc(SCCN4CCOCC4)nnc3c2c1	CRE-bla Fsk 2.5µM (no result: 15-hLO-2 inh)
ON=C1CCCCC1	none
Cc1nc2nc(-c3ccccc3)[nH]n2c(=O)c1Cc1ccccc1	none
Cc1ccc2nc3c(cc(C#N)c(=O)n3CC3CCCO3)c(=O)n2c1 (configuration not stated)	CRE-bla Fsk 1.3µM
COc1ccc2[nH]cc(CCNc3ncnc4ccc(-c5cccc(C#N)c5)cc34)c2c1	CRE-bla Fsk 2.5µM
Cc1ccc(S(=O)(=O)N2CCC(C(=O)O)(c3ccccc3)CC2)cc1	none
Cc1ccc2c(c1)[nH]c1c(N3CCN(Cc4ccccc4)CC3)ncnc12	CRE-bla Fsk inconclusive, ERK AVP block 16µM
COc1cccc2sc(Nc3nnc(-c4ccccc4Cl)o3)nc12	CRE-bla Fsk 5µM (no result: 15-hLO-2 inh, ERK AVP block)
Cc1onc(-c2c(Cl)cccc2Cl)c1C(=O)N[C@H]1C(=O)N2[C@H]1SC(C)(C)[C@H]2C(=O)O	none
Cc1c(C(=O)OC2CCCC2)[nH]c2c1C(=O)CC(c1ccco1)C2 (configuration not stated)	CRE-bla Fsk 0.5µM, ERK AVP block 25µM
O=C(CC1N=C2c3ccccc3N=C(SCc3ccc(Cl)cc3)N2C1=O)NCc1ccco1 (configuration not stated)	CRE-bla Fsk inconclusive, ALOX15 inhib 25µM
NNC(=O)c1ccc[n+](CCc2ccccc2)c1	none
O=C(O)CNC(=O)[C@H]1NC(C(F)(F)F)(C(F)(F)F)OC1(C(F)(F)F)C(F)(F)F	none
CCn1c(SCC(=O)Nc2ccc3c(c2)OCO3)nc2c1c(=O)n(C)c(=O)n2C	CRE-bla Fsk inconclusive, ERK AVP block inconclusive
O=C1CCC(C(=O)Nc2cccc3ccccc23)N1 (configuration not stated)	none
Cc1c(C)c(C)c(CC2(C)CSC2)c(CC2(C)CSC2)c1C	none
CN(C)c1ncc2nc(-c3ccc(Cl)cc3)c(=O)n(C)c2n1	CRE-bla Fsk 2.5µM
COc1ccc(Cl)cc1C(=O)Nc1ccccc1N1CCN(C(=O)C(C)C)CC1	CRE-bla Fsk 13µM
COc1ccc(NC2CS(=O)(=O)CC2NCc2ccco2)cc1 (configuration not stated)	ERK AVP block inconclusive, ALOX15 inhib 16µM
CC(=O)N1CCN(c2ccc(NCc3ccccc3)cc2)CC1	15-hLO-2 inh inconclusive, ERK AVP block inconclusive, ALOX15 inhib 7.9µM
CCOC(=O)COc1cccc2c(=O)n(CC(=O)NCc3ccc4c(c3)OCO4)ccc12	CRE-bla Fsk 13µM (no result: 15-hLO-2 inh, ERK AVP block)
NCCSCCc1ccccc1	none
CCCn1c(=O)n(C)c(=O)c2c(SCc3cc(C(C)=O)ccc3OCC)nc(C3CC3)nc21	CRE-bla Fsk 2µM (no result: 15-hLO-2 inh)
CCCCn1c(SCC(=O)OC)nc2c1c(=O)n(C)c(=O)n2C	CRE-bla Fsk inconclusive, ERK AVP block 16µM
COCCn1c(=N)c(C(=O)NCCc2ccccc2)cc2c(=O)n3cccc(C)c3nc21	CRE-bla Fsk inconclusive (no result: 15-hLO-2 inh)
CC1Cc2c(COc3ccccc3)nc3c(c2CO1)CN(CCOc1ccccc1)CC3 (configuration not stated)	none (no result: CRE-bla Fsk, 15-hLO-2 inh)
C/C(=N\[N+](C)(C)C)c1ccc(C)c(C)c1	none
CC1CCCN(c2ccc(C(=O)NCc3cccs3)cn2)C1 (configuration not stated)	ERK AVP block 16µM (no result: 15-hLO-2 inh)
CCc1c2c(nc3c(C(C)C)cccc13)-c1cccc(=O)n1C2	CRE-bla Fsk inconclusive (no result: ALOX15 inhib)
CCCCCCCC/C=C\CCCCCCCC(=O)NCCO	CRE-bla Fsk inconclusive
Cc1ccc(C(=N)c2ccccc2Cc2cccc3ccccc23)c2ccccc12	none
CCCCN1C(=O)/C(=C2\SC(N3CCCCC3)=NC2=O)c2ccccc21	CRE-bla Fsk 10µM, ERK AVP block 25µM
COC(=O)[C@@]1(Cc2ccc(OC)cc2)[C@H]2c3cc(C(=O)N(C)C)n(Cc4cc(F)c(F)c(F)c4)c3C[C@H]2CN1C(=O)c1ccccc1	none (no result: ALOX15 inhib)
CC1CCC2C(=O)OC(CO)CN2C1c1ccc(Br)cc1 (configuration not stated)	none (no result: CRE-bla Fsk, 15-hLO-2 inh)
O=C(Nc1cccc2ccccc12)OC1C=CS(=O)(=O)C1 (configuration not stated)	CRE-bla Fsk inconclusive, ERK AVP block 10µM (no result: 15-hLO-2 inh)
O=C1OC2C[C@H]1[C@@H]1C(=O)N(Cc3ccccc3)CCC1C2I (some centres not stated)	none (no result: CRE-bla Fsk, ERK AVP block, ALOX15 inhib)
CC(=O)N1CCN(c2ccc(NCc3ccc(C)s3)cc2)CC1	15-hLO-2 inh 13µM, ALOX15 inhib 10µM
Oc1ccccc1Nc1nc(NCC2CCCO2)c2ccccc2n1 (configuration not stated)	ALOX15 inhib inconclusive
Cc1ccc(O)c(N=CC2=C(O)c3ccccc3C2=O)c1	15-hLO-2 inh inconclusive, ERK AVP block inconclusive, ALOX15 inhib inconclusive
COc1cc(C2=NOC(C(=O)N3CCCc4ccccc43)C2)cc(OC)c1OC (configuration not stated)	CRE-bla Fsk 13µM
O=C(CSc1nnc(Cc2ccccc2)o1)NCc1ccco1	none
COc1cc2oc(-c3ccccc3)cc(=O)c2cc1OC	CRE-bla Fsk 6.3µM
CN(Cc1ccccc1)c1ncnc2c1cnn2-c1ccccc1	CRE-bla Fsk 10µM, ERK AVP block inconclusive
CCCn1c(SCC(=O)Nc2ccc3c(c2)OCO3)nc2c1c(=O)n(C)c(=O)n2C	CRE-bla Fsk 2.5µM, ERK AVP block inconclusive
N#Cc1cc2c(=O)n3ccccc3nc2n(CCCN2CCOCC2)c1=O	CRE-bla Fsk 10µM
CCNc1ncc2nc(-c3cc(F)cc(F)c3)c(=O)n(CCOC)c2n1	CRE-bla Fsk inconclusive
COc1ccccc1-c1nccc(NCc2cccnc2)n1	ALOX15 inhib inconclusive
O=C(NC1CCN(Cc2ccccc2)CC1)c1ccc(-n2c(=O)c(=O)[nH]c3ccccc32)cc1	none (no result: CRE-bla Fsk, 15-hLO-2 inh, ERK AVP block)
O=C(O)c1cc(C(=O)O)nc(C(=O)O)c1	none
CCc1c(C#N)c(N)nc(SCC(=O)OCc2ccccc2)c1C#N	CRE-bla Fsk inconclusive, ERK AVP block 31.6µM
Cc1cccn2c(=O)c3cc(C(=O)NCCN4CCOCC4)c(=N)n(CCc4ccccc4)c3nc12	CRE-bla Fsk 13µM
N#CC(C(=O)NC1CC1)c1nc2ccccc2nc1N1CCCC1 (configuration not stated)	CRE-bla Fsk 5µM, ALOX15 inhib inconclusive
c1cncc(CNc2ccnc(-c3cccnc3)n2)c1	ALOX15 inhib inconclusive
CN(C)C=Nc1ncc2c([nH]c3ccccc32)c1C#N	ERK AVP block 25µM, ALOX15 inhib inconclusive
C[C@@H](CN(C)C)CN1c2ccccc2CCc2ccccc21	none
CN1CCN(S(=O)(=O)c2ccc(SCCOc3ccccc3)nc2)CC1	ERK AVP block 25.1µM
